Only some compounds are listed: those with a hit (about 3.4% of all), similar ones and a draw of the others.
MITF primary: blocks human microphthalmia-associated transcription factor | O75030 | AlphaScreen MITF homodimerization, bead proximity signal | inhibition, % at 2.6 µM | hit rate 0.91% among 650,000; in the data active means inhibition above about 50%;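 further: 0% = vehicle wells with protein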
TEAD-YAP inh: TEAD-YAP interaction inhibition; HEK-TIYL cells, TEAD-Gal4/YAP UAS-luciferase luminescence; inhibition, % at 9.12 µM; hit rate 1.4% among 640,000; in the data active means inhibition above about 32%;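 further: 0% = median of test compound wells and 100% = reference inhibitor wells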
GPR151 activ: activates the human receptor GPR151; Q8TDV0; PathHunter beta-arrestin GPR151 cells, luminescence; activation, % at 11.2 µM; hit rate 1% among 650,000; in the data active means activation above about 4.9%;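 further: 0% = median of compound wells and 100% = cells with positive control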
Target sequence (Q8TDV0 whole entry, looked up): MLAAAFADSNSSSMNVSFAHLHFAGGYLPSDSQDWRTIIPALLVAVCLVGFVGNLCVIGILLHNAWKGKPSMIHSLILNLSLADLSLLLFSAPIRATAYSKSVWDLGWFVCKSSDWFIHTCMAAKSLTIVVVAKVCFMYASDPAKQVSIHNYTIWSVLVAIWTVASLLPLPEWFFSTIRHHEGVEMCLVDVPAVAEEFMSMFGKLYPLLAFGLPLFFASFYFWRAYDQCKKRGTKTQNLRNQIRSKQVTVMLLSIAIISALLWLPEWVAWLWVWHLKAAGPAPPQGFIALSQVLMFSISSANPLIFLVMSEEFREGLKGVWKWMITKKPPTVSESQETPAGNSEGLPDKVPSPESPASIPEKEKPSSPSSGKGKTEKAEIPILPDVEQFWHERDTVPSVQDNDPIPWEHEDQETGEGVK
FBW7 act: human FBW7 E3 ligase activation, primary screen | AlphaScreen FBW7–phospho-cyclin E peptide binding, activator screen | normalized activity (activation), % at 26.1 µM | hit rate 0.13% among 650,000; in the data active means normalized activity above about 1.9%;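 further: purified mutant Fbw7 with reduced substrate affinity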
Starred values were filed as active, the others as inactive.

SMILES	MITF primary	TEAD-YAP inh	GPR151 activ	FBW7 act
CCOC(=O)c1[nH]c(C)c(C(=O)Nc2cccc(Cl)c2)c1C	-22	46*	0	0
O=C(O)C1Nc2ccc(Oc3ccccc3)cc2C2C=CCC12 (centres undefined)	35	5	-1	1
COc1ccc(C2=NN(C(=O)CSc3nnc(CNC(=O)c4ccccc4)n3-c3ccccc3)C(c3cccc(OC)c3OC)C2)cc1 (centres undefined)	16	1	1	1
COc1ccc(CNC(=O)c2cc(N)ccn2)cc1	18	-14	0	-1
CC(=O)N1CCN(CC(=O)NC(c2ccccc2)c2ccccc2)CC1	-4	0	0	6.2*
O=S(=O)(c1cc(Br)ccc1Br)N1CCN(Cc2ccccc2)CC1	8	4	-2	0
CCCCOc1ccc(C(=O)Nc2ccc3c4c(cccc24)C(=O)N3CC)cc1	3	9	1	0
COc1nc(NCCN(C(C)C)C(C)C)nc(-c2cccc(N)c2)n1	6	-4	2	0
O=C1CC(c2ccc3c(c2)OCCO3)Oc2ccc([N+](=O)[O-])cc21 (centres undefined)	17	52*	-1	0
Cc1cnc(N2CCCC2CO)nc1NCc1ccccc1 (centres undefined)	2	50*	-1	0
c1ccc(Nc2nc(Nc3cccnc3)nc3nc[nH]c23)cc1	-4	58*	1	0
CCCCOC(=O)COc1ccc2c(CCC)cc(=O)oc2c1	-8	8	0	0
COc1cc(Nc2nc(Nc3ccccn3)nc3c2ncn3-c2ccsc2)cc(OC)c1OC	7	31	2	0
O=C(Nc1cccc2ncccc12)c1ccc(N2CCCCC2)c([N+](=O)[O-])c1	-12	32*	1	0
COc1ccc(CCNc2ncnc3sccc23)cc1OC	19	56*	3	1
O=C(Cn1ccc(=NCc2ccccc2)cc1)c1ccc(Cl)cc1	-2	22	0	0
Cc1ccnc(NC(=O)/C=C/c2cccs2)c1	16	55*	-6	1
CCOc1ccc2nc(SCC(=O)Nc3ccccc3[N+](=O)[O-])sc2c1	5	0	0	0
CNC(=O)c1ccccc1Nc1cc(Nc2ccc(C(=O)N(C)C)cc2OC)ncc1C(F)(F)F	3	57*	-1	0
CC1CC(C)CN(Cc2nc3c(c(=O)n(C)c(=O)n3C)n2CC(=O)C(C)(C)C)C1 (centres undefined)	-7	1	-1	0
CCOc1ccc(NC(=O)CN2C(=O)/C(=C3\SC(N4CCOCC4)=NC3=O)c3ccccc32)cc1	19	0	-1	8.4*
CC(=O)Nc1nc2c(C)cc(N)cc2s1	6	-40	0	30*
COC(=O)c1ccc2c(=O)n(Cc3ccccc3OC)c(=S)[nH]c2c1	-5	-7	-1	0
O=C(O)C1CCCN1c1nc(-c2ccccc2)c2cc([N+](=O)[O-])ccc2n1 (centres undefined)	18	13	0	0
CC(NC(=O)c1ncoc1-c1ccccc1F)c1ccccn1 (centres undefined)	11	-16	0	0
SMILES	MITF primary	TEAD-YAP inh	GPR151 activ	FBW7 act
N#CC(C#N)C(C#N)(C#N)C1CCCC1=O (centres undefined)	78*	7	-1	-1
COc1ccccc1CC(=O)N1CCc2nnc(CNC(=O)C3CCOC3)n2CC1 (centres undefined)	0	6	2	0
COC(=O)c1ccc(C)c(NS(=O)(=O)c2ccc(OC)c(Cl)c2)c1	-5	41*	-1	0
COc1cccc(-n2c(=S)sc3c2nc(SCC(=O)NCc2ccccc2)n2c4ccccc4nc32)c1	8	-10	-1	0
Cn1c(CNc2nc3ccccc3n2CCN2CCOCC2)nc2ccccc21	12	-13	-1	0
CC(C)C(=O)Nc1ccc(-c2nc3cccnc3s2)cc1	12	87*	-5	0
CC(=O)N/C(=N\c1nc(C)cc(C)n1)Nc1cccc(C)c1	13	3	0	1
Nc1nc2cc3sc(N)nc3cc2s1	-4	-11	0	0
COc1ccc(-c2csc3ncnc(Cl)c23)cc1OC	13	34*	1	2
OCCC1CCCCN1c1ccnc2c(-c3ccccc3)cnn12 (centres undefined)	9	89*	0	0
COc1cc(OC)cc(C(=O)N/N=C(\C)CC(=O)Nc2cccc(C)c2C)c1	-8	50*	2	0
CCOc1cc(CN2CCN(S(=O)(=O)Cc3ccccc3)CC2)ccc1OC	-8	13	1	0
Cc1ccc(S(=O)(=O)CCN2CCN(Cc3ccccc3)CC2)cc1	11	11	0	0
Cc1ccccc1-n1ncc(C(C)NC(=O)c2c(C)nc3sccn23)c1C (centres undefined)	-4	59*	0	1
CCCOC(=O)CSC1=C(C#N)C(c2ccc3c(c2)OCO3)CC(=O)N1 (centres undefined)	-2	1	3	0
CC(C)(C)c1csc(NC(=O)c2ccc(S(=O)(=O)N3CCOCC3)cc2)n1	17	36*	2	0
CCCC(=O)Nc1ccc(OC)c(Cl)c1	16	-2	-3	0
O=C(O)CNC(=O)c1cc2c3c(c1)C1C=CCC1C(c1ccc(F)cc1)N3CC1CC=CC21 (centres undefined)	73*	2	-1	-1
CC(C)(C)c1nn2cnnc2n(/N=C/c2ccc(Br)cc2)c1=O	-1	-1	1	0
COCCNc1ncc(-c2cccc3ncccc23)n2ccnc12	-26	12	1	0
NC(=O)c1ccc(SCC(=O)O)c([N+](=O)[O-])c1	-2	-8	0	0
Cc1sc(NC(=O)c2ccco2)c(C(c2cccnc2)N2CCCCC2)c1C (centres undefined)	2	41*	4	0
O=C(c1ccc(F)cc1)N1CCOc2ccc(C(O)c3ccccn3)cc2C1 (centres undefined)	24	7	1	1
Cc1onc(-c2c(F)cccc2Cl)c1C(=O)NCc1ccncc1	8	-1	0	0
CC1CCN(C(=O)Cn2c(SCC(=O)N(C(C)C)C(C)C)nc3ccccc32)CC1	6	14	2	0
SMILES	MITF primary	TEAD-YAP inh	GPR151 activ	FBW7 act
Cc1oc(-c2ccc(Cl)cc2)nc1CS(=O)CC(=O)NC1CCCCCC1 (centres undefined)	8	-12	0	0
COc1cccc2cc(-c3cn4ccccc4n3)c(=O)oc12	7	42*	-6	0
Cc1cc(/C=C2/C(=O)NC(=S)N(Cc3ccco3)C2=O)c(C)n1C	77*	0	0	-1
CC(=O)C1=C(C)NC(SCC(=O)c2ccc(C)c(C)c2)=C(C#N)C1c1ccco1 (centres undefined)	23	9	0	1.9*
N#Cc1ccccc1OCC(=O)N/N=C/c1ccc(O)c([N+](=O)[O-])c1	-6	-14	1	0
C=CCOc1ccc(C=C2C(=O)N(C)C(=S)N(C)C2=O)cc1OC	67*	0	0	0
O=C1OC(/C=C/c2cccc(Cl)c2Cl)=NC/1=C\c1cccc(Cl)c1Cl	11	-6	3	0
CC(CN(C)C)CN1c2ccccc2Sc2ccccc21 (centres undefined)	5	8	1	0
Cc1c(N=C2C(=O)N(CC(=O)O)c3ccccc32)c(=O)n(-c2ccccc2)n1C	5	8	-1	2.3*
COc1ccc(CNC(=O)CN(C)S(=O)(=O)c2ccc3c(c2)C(C)(C)C(=O)N3C)cc1	-4	1	-1	0

Source: PubChem BioAssay (The Scripps Research Institute Molecular Screening Center)
